A selection: hits, their analogues and other compounds. The true share with any hit is near 11%.
12-hLO inh: blocks human 12-lipoxygenase activity. P18054. purified 12-hLO, xylenol orange hydroperoxide absorbance. Potency, µM (top dose mostly 57.1 µM), for inactives: at the highest dose activity change, negative = inhibition, hits mostly inhibitors. 150,000 tested, 0.12% active; also: potency is read from the fitted curve at half-maximal effect; nearly all actives have a fitted effect of over 55% in size
Target sequence (P18054 whole entry, looked up): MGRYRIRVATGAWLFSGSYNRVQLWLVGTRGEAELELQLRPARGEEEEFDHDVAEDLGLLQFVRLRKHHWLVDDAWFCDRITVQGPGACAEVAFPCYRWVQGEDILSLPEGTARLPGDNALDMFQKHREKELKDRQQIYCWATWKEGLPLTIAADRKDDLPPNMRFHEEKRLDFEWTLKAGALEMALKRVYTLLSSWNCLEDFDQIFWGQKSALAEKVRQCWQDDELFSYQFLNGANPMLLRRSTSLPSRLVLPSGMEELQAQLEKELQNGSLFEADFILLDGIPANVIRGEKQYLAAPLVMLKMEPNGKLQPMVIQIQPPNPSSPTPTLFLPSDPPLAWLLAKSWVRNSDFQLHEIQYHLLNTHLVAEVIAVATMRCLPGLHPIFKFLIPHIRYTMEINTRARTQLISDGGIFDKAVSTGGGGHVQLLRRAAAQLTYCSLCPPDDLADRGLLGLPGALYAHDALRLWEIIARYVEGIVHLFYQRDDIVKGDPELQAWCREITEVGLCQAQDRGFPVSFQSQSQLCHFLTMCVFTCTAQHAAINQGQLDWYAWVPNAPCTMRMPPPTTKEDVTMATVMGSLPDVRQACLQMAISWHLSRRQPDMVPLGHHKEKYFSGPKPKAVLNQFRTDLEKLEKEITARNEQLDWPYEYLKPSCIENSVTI
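Purified human 12hLO (150 nM), preincubated 15 min with compound, then 40 uM arachidonic acid for 30 min, room temperature, Hepes pH 7.0 with 0.01% Triton X-100. Hydroperoxide detected by ferrous iron/xylenol orange; 573/405 nm absorbance ratio gives reaction progress.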
PNC inhibitor: inhibitors of perinucleolar compartment assembly; AID 2417; PC3M PTB-GFP, PNC prevalence imaging, 16 h; active compounds read low; activity change (PNC), negative = inhibition, % at 10 µM; 140,000 tested, 3.1% active;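 active = readout at or below -70, meaning at least 70% loss of cells showing the perinucleolar compartment, a nuclear body marking cancer cells; inconclusive = readout between -30 and a set limit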;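 also: plate controls were DMSO wells for no effect and camptothecin positive control wells for full effect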
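PC3M cells stably expressing PTB-GFP, 750–1000 cells/well, treated 16 h at 37 °C with compound (23 nl of library stock), in duplicate. After paraformaldehyde fixation and Hoechst stain, imaged at 20x; PNC prevalence scored by image analysis.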
IMPase cell inh: membrane-permeable compound that blocks inositol monophosphatase | P97697 | CHO-M1 cells, IP1 accumulation, HTRF TR-FRET ratio | inhibition (IP1 accumulation), % at 46.1 µM | 120,000 tested, under 10 active | AID 901; active = well fitted curve in the direction sought with a large enough effect in the signal ratio, not every such curve was filed as active; inconclusive = small, poorly fitted or top-dose-only effect, or a change in a side signal; inactive = no such curve, though single readings can be large or run the other way; the % refers to the signal ratio;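 also: cells stimulated with carbachol in lithium chloride buffer; plate controls were DMSO basal wells for no effect and reference inhibitor wells for full effect; higher means more IMPase inhibition seen as more IP1 and lower FRET ratio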
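CHO-M1 cells (CHO stably expressing M1 receptor), compound up to 46 uM final, stimulated with carbachol (50 uM as added) in buffer with 50mM LiCl, pH 7.4, 30 min at 37C. Cytosolic IP1 read by TR-FRET; AC50 from Hill fits.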
HPGD inh: inhibitors of human 15-hydroxyprostaglandin dehydrogenase (HPGD) | purified HPGD, NADH fluorescence kinetic, PGE2 substrate | Potency, µM, inactives show top-dose activity change, negative = inhibition, most hits filed as inhibitors | 150,000 tested, 4.3% active; active = well fitted inhibition curve with a large enough effect, not every such curve was filed as active; inconclusive = small, poorly fitted or top-dose-only effect, or another doubt; inactive = no such curve, though single readings can be large or run the other way; also: potency is read from the fitted curve at half-maximal effect
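20 nM HPGD preincubated 15 min at room temperature with compound in 50 mM Tris-HCl pH 8, 0.01% Tween 20. Started with 1 mM NAD+ and 30 uM prostaglandin E2; NADH fluorescence (360/450 nm) read 5 times over 30-s intervals, last minus first.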
ALDH1A1 block: blocks purified human ALDH1A1 activity | P00352 | Purified ALDH1A1, NADH fluorescence, propionaldehyde substrate | Potency, µM (titrated, usually from 75.3 µM), inactives show at the highest dose activity, negative = inhibition, hits mostly inhibitors | 220,000 tested, 7.3% active; active = well fitted inhibition curve with a large enough effect, not every such curve was filed as active; inconclusive = small, poorly fitted or top-dose-only effect, or another doubt; inactive = no such curve, though single readings can be large or run the other way;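 also: potency is read from the fitted curve at half-maximal effect; plate controls were no enzyme wells and a reference inhibitor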
IMPase Li inh: membrane-permeable IMPase blocker, potentiated with lithium; CHO-M1 cells, IP1 TR-FRET (IP-One), carbachol + lithium; Potency, µM (highest dose often 59.4 µM), without a hit: at the highest dose activity, negative = IMPase inhibition, usual class: inhibitors; 210,000 tested, 0.35% active; AID 1457;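 also: IP1 builds up when IMPase is blocked and the TR-FRET signal falls; potency is read from the fitted curve at half-maximal effect; plate controls were basal vehicle for no effect and high inhibitor control for full effect; nearly all actives have a fitted effect of over 50% in size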
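CHO cells stably expressing M1 receptor (2000/well) were cultured 16–30 h, then exposed to compounds with a small lithium addition for 30 min at 37C. IP1 was measured by TR-FRET competition; AC50 from Hill fits.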
An asterisk follows results filed as active; ? = inconclusive; nt = no result given; [ ] = dose if it differs, or a comment. Unless noted, calls follow the shape of the dose curve; as a rule, active = well fitted curve in the direction sought with a large enough effect; inconclusive = small, poorly fitted or top-dose-only effect, or another doubt; inactive = no such curve, though single readings can be large; an effect the other way counts as inactive or inconclusive. Unless noted, % is scaled to controls: 0 for no effect and ±100 for the full control effect.

SMILES | 12-hLO inh | PNC inhibitor | IMPase cell inh | HPGD inh | ALDH1A1 block | IMPase Li inh
Cc1ccc(C(=O)CSc2nnc(-c3ccc4[nH]c(C)c(C)c4c3)o2)cc1C | -5% | 36 | -7 | -8% | 1.4µM* | 17%[38.3 µM]
O=C(NC1CCCCC1)C1CCN(c2cnccn2)CC1 | 2% | -95* | 0 | -11% | 15% | -1%[38.3 µM]
CCOc1ccc(NC(=O)Cn2c(=O)n(-c3ccc(C)cc3)c(=O)c3cc(OC)c(OC)cc32)cc1 | nt | nt | 3 | nt | nt | nt
CN1CCN(C2=Cc3ccccc3Sc3cc(F)c(Cl)cc32)CC1 | -9% | -6 | 22 | 28µM* | 5.6µM* | 19%
CCCc1nc(SCc2ccccc2Cl)n[nH]1 | 4% | 8 | -6 | 13µM* | -4% | 2%[38.3 µM]
O=C(CN1CCCC1)NCC12CC3CC(CC(C3)C1)C2 | 7% | 18 | -10 | -8% | ? | 5%[38.3 µM]
Cc1nnc(N2CCOCC2)c2nn(-c3cccc(Cl)c3)c(C)c12 | 0% | ? | nt | -11% | -5% | 17%
O=c1c2c3c(sc2nc2n1CCCCC2)CCCCC3 | -6% | ? | -1[1.84 µM] | ? | ? | 39%[38.3 µM]
O=[N+]([O-])c1ccc(NN=C2c3ccccc3Cc3ccccc32)c([N+](=O)[O-])c1 | 0%[11.4 µM] | nt | nt | -6% | -10%[13.5 µM] | 9%
COc1ccc(-c2csc(N3CCN(C(=O)c4ccccc4)CC3)n2)cc1 | -4% | 4 | -1 | -14% | ? | 16%
Cc1ccc(Cl)cc1-c1ccc(C=Nc2ccc(N3CCOCC3)cc2)o1 | ? | -3 | nt | ? | 10µM* | ?
COc1cc2c(C(=O)NCc3ccc(C)o3)cn(CC(C)C)c(=O)c2cc1OC | -3% | -108* | 8 | -5% | ? | 5%[38.3 µM]
Cc1ccc(NCCC(=O)c2ccc(Cl)c(Cl)c2)cc1 | 4% | 75 | 1 | -15% | 0.79µM* | 3%[38.3 µM]
CC(NC(=O)COc1cccc(Br)c1)C(=O)O (stereo not drawn) | -7% | 26 | -4 | nt | -10% | nt
CCOC(=O)c1cnn2c(N)c(C#N)nnc12 | 5% | -117* | 1 | -12% | -3% | -4%[38.3 µM]
Cc1cc(F)ccc1OC1C=CC(c2ccc3c(c2)OCO3)OC1CO (stereo not drawn) | nt | nt | nt | nt | 0%[13.5 µM] | nt
Cc1cnc(CNc2nc(-c3c(C)noc3C)nc3ccccc23)cn1 | nt | nt | nt | nt | 0% | -2%
COc1ccc(C2(CNC(=O)/C=C\c3ccco3)CCCC2)cc1OC | -16% | ? | 4[1.84 µM] | ? | 3.5µM* | 21%[38.3 µM]
CCCC1(C(=O)OC)C=C2C(=C(C)C(=O)C2C)CN1 (stereo not drawn) | -4% | nt | nt | ? | ? | -4%
C[C@@H]1NC(=O)C/C=C\[C@@H](C)[C@@H]2C=C[C@H](O)[C@@H](COC(=O)[C@H](C)NC(=O)C/C=C\[C@@H](C)[C@@H]3C=C[C@H](O)[C@@H](COC1=O)O3)O2 | nt | nt | nt | nt | 10%[13.5 µM] | nt
CCN(CC)c1ccc(/C=N/NC(=O)c2ccco2)cc1 | 0% | -94* | nt | -29% | 10µM* | 13%
CCOC(=O)C1CSC(Cc2ccc(OCc3ccc([N+](=O)[O-])cc3)cc2)N1 (stereo not drawn) | -8% | nt | nt | -23% | 5% | 10%
Cc1noc(C)c1C(=O)N1CCC[C@@]2(CCN(C(=O)Nc3cccc(C#N)c3)C2)C1 | 5% | nt | nt | 2% | 4% | -7%
COc1cccc(OC)c1NC(=O)c1nc2c(nnn2Cc2ccccc2Cl)c(=O)[nH]1 | nt | nt | nt | nt | ? | -4%
O=C(Nc1ccccc1)C1CCCCC1 | 8% | ? | 6 | 25µM* | 8% | 2%
SMILES | 12-hLO inh | PNC inhibitor | IMPase cell inh | HPGD inh | ALDH1A1 block | IMPase Li inh
Cc1noc(C)c1C(=O)N1CCC2(CC1)CCN(C(c1ccccc1)c1ccccc1)CC2 | 2% | nt | nt | -26% | ? | 18%
CCN(CC(=O)Nc1ccccc1-c1ccccc1)Cc1nc2ccccc2c(=O)[nH]1 | nt | nt | nt | nt | ? | 3%
S=C(NCc1cccc(Cl)c1)NC1CCCCC1 | ? | -109* | nt | -25% | -1% | 0%
NC(=O)c1ncn([C@@H]2O[C@@H](CO)[C@@H](O)[C@H]2O)c1O | -2% | nt | 0 | nt | nt | nt
COc1ccccc1OCc1ccc(C(=O)N/N=C/c2ccco2)cc1 | 0% | -114* | nt | -3% | -2% | -2%
Cn1cc(SCC(=O)NCC2CCCO2)c2ccccc21 (stereo not drawn) | -2% | -6 | 24 | 28µM* | 2% | 5%[38.3 µM]

Source: PubChem (National Center for Advancing Translational Sciences (NCATS))
